Screens: PubChem, National Center for Advancing Translational Sciences (NCATS)
Tb PFK inh: blocks T. brucei phosphofructokinase | T. brucei PFK, ADP-Glo luminescence | Potency, µM (highest dose often 57.5 µM), inactives show top-dose activity, negative = inhibition, usual class: inhibitors | actives 0.17% (n = 330,000);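 further: potency means the concentration at half of the fitted maximal effect; 0% = uninhibited 1x PFK enzyme wells and -100% = no-enzyme wells; nearly all actives have a fitted effect of over 60% in size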
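PFK 1.25 nM, F6P 0.5 mM, ATP 0.1 mM, 0.1 M TEA pH 8.0, 5 mM MgCl2, 0.01% Tween20, 0.1% BSA; 45 min RT. ADP-Glo readout. qHTS titration up to 57 uM; curves fitted, compounds curve-classed.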
PI4K2A block: blocks human PI4K2A kinase activity; activity change, negative = inhibition, % at 76.9 µM; purified PI4K2A, ADP-Glo luminescence, 1 h; hits give low values; AID 1346378; actives 0.13% (n = 420,000); Q9BTU6; in the data active means activity change below about -50%; inconclusive means mostly about -30% to -49%;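 further: -100% = wells without enzyme as full effect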
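Compounds are screened against recombinant PI4K2A using PI as substrate and ATP, the latter dispensed at 300 microM. Reactions run one hour at ambient temperature before ADP-Glo detection; full inhibition defined by wells lacking enzyme.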
PI5P4Ka inh: PI5P4K alpha (human) kinase inhibition; PI5P4Kalpha enzyme, ADP-Glo luminescence, 60 min; hits give low values; actives 1.2% (n = 330,000); AID 652105; max response, %; active means max response of -50% or lower; inconclusive means between -30% and -50%; inactive means -30% or higher; further: value at the top dose of about 77 µM
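qHTS, 1536-well: enzyme/substrate mix, compound by pin tool, 5 microM ATP final; RT 60 min; ADP-Glo reagents 1 (45 min) then 2 (30 min); luminescence.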
PGK inhibitor: inhibitors of T. brucei phosphoglycerate kinase. PGK/GAPDH coupled, Kinase-Glo luminescence, 60 min. P07378. actives 0.043% (n = 380,000). Potency, µM (doses to about 57.5 µM), inactives show top-dose activity change, negative = inhibition, usual class: inhibitors; further: potency means the concentration at half of the fitted maximal effect; nearly all actives have a fitted effect of over 60% in size
Target sequence (P07378 whole entry, looked up): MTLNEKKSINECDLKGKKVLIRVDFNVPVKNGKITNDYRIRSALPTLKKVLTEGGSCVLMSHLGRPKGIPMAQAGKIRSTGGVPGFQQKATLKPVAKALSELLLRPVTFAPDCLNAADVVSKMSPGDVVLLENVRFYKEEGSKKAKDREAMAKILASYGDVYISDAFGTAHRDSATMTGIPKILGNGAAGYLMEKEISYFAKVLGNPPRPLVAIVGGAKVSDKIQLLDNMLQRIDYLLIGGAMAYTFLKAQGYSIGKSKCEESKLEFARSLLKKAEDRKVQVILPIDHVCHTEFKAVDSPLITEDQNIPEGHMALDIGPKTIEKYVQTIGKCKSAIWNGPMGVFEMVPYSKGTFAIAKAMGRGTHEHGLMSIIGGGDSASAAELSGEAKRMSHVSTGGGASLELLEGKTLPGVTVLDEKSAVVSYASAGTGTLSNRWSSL
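Recombinant glycosomal PGK reaction used 1,3-bisphosphoglycerate generated in-well by GAPDH (100nM final) in 100mM TEA pH 7.6, 5mM MgCl2, 0.01% Tween-20. After 60 minutes at room temperature, ATP was read by Kinase-Glo Plus luminescence end-point.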
Pin1 inhibitor: human Pin1 inhibition. actives 0.009% (n = 390,000). Pin1 FP peptide displacement, HiFluor488, 10 min. Q13526. Potency, µM (titrated, usually from 115 µM), for the others: at the top dose activity, negative = inhibition, hits mostly inhibitors. AID 504891; active means well fitted inhibition curve with a large enough effect in the polarisation, with a control signal flat, not every such curve was filed as active; inconclusive means small, poorly fitted or top-dose-only effect, or effect the other way, or a change in a side signal; inactive means no such curve, though single readings can be large or run the other way; the % refers to the polarisation; further: potency means the concentration at half of the fitted maximal effect
Target sequence (Q13526 whole entry, looked up): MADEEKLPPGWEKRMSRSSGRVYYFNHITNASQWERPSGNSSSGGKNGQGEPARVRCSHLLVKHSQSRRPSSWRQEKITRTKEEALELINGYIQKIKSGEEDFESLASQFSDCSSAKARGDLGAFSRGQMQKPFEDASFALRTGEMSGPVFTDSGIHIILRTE
* = called active by the depositor. This is one part of a sample in which hits are shown more often than they occur. Unless noted, the call rests on the fitted dose curve; in most records, active means well fitted curve in the direction sought with a large enough effect; inconclusive means small, poorly fitted or top-dose-only effect, or another doubt; inactive means no such curve, though single readings can be large; an effect the other way counts as inactive or inconclusive. Unless noted, on the % scale 0 is the no-effect control and ±100 the full control effect.

`O=Cc1c(-c2ccc(Cl)cc2)oc2ccc(O)cc12` gave PI4K2A block -1, PI5P4Ka inh -67*, PGK inhibitor -8% and Pin1 inhibitor inconclusive.
Cc1ccc(O)c(NC(=O)c2ccc3c(c2)C(=O)N(CC(C)C)C3=O)c1 was read as Tb PFK inh 0%, PI4K2A block -5, PI5P4Ka inh 4, PGK inhibitor inactive and Pin1 inhibitor -8%.
`Cc1cc2c(s1)c1cnn(Cc3c(Cl)cccc3Cl)c(=O)c1n2C` gave Pin1 inhibitor -2%.
For COc1ccc(/C=C\c2nc(O)c([N+](=O)[O-])c(=O)[nH]2)cc1O the results were Tb PFK inh 11%, PI4K2A block -6, PI5P4Ka inh -74*, PGK inhibitor -5% and Pin1 inhibitor -5%.
Screening CCOC(=O)c1c(C)[nH]c(C)c1C(=O)COc1ncnc2ccccc12 returned Tb PFK inh 3%, PI4K2A block -1, PI5P4Ka inh -55*, PGK inhibitor 4% and Pin1 inhibitor 19%.
COc1cc(C=NNc2ccc(S(=O)(=O)Nc3ccccc3C(=O)O)cc2[N+](=O)[O-])ccc1O was read as Tb PFK inh inconclusive, PI4K2A block -2, PI5P4Ka inh -69* and PGK inhibitor -12%.
`COCCCNc1ncnc2sc3c(c12)CCC(C)C3` (stereo not drawn) gave Tb PFK inh -4%, PI4K2A block 0, PI5P4Ka inh 3, PGK inhibitor -7% and Pin1 inhibitor 0%.
For Cc1ccccc1NC(=O)/C(C#N)=C/c1ccc[nH]1 the results were Tb PFK inh 2%, PI4K2A block -4, PI5P4Ka inh 0, PGK inhibitor inactive and Pin1 inhibitor -4%.
Screening CC(/C=C1\SC(=S)N(c2ccc(C(=O)O)cc2)C1=O)=C\c1ccccc1 returned Tb PFK inh 2%, PI4K2A block -6, PI5P4Ka inh -57* and PGK inhibitor -28%.
`COc1ccc(Nc2cccccc2=O)cc1` gave Tb PFK inh -1%, PI4K2A block 0, PI5P4Ka inh -2, PGK inhibitor -4% and Pin1 inhibitor -7%.
`COC(=O)CCC(=O)OC1(C)C(=O)C=C2C=C(c3ccsc3)OC=C2C1=O` (stereo not drawn) gave PI4K2A block -14, PI5P4Ka inh -98*, PGK inhibitor -13% and Pin1 inhibitor inconclusive.
`Oc1ccccc1/C=N/Nc1nccnc1Cl` gave Tb PFK inh -8%, PI4K2A block -9, PGK inhibitor -9% and Pin1 inhibitor 0%.
`N#Cc1c(N)sc(=S)c2c1CCCCC2` gave Tb PFK inh inconclusive, PI4K2A block inconclusive, PI5P4Ka inh -91*, PGK inhibitor -3% and Pin1 inhibitor inconclusive.
[O-][n+]1c2ccccc2[n+]([O-])c2cc(O)ccc21 was read as Tb PFK inh -6%, PI4K2A block -4, PI5P4Ka inh -54*, PGK inhibitor inconclusive and Pin1 inhibitor inconclusive.
Screening O=C(Nc1cccc(Br)c1)c1ccc2nc(N3C(=O)CCC3=O)sc2c1 returned Tb PFK inh -6%, PI4K2A block 0, PI5P4Ka inh -58*, PGK inhibitor -8% and Pin1 inhibitor 20%.
`CCc1ccc(N2CC(C(=O)Nc3nc4ccc(S(C)(=O)=O)cc4s3)CC2=O)cc1` (stereo not drawn) gave Tb PFK inh -3%, PI4K2A block 2, PI5P4Ka inh -8, PGK inhibitor -1% and Pin1 inhibitor -2%.
Screening C=C[C@H]1CN2CC[C@@H]1C[C@@H]2[C@@H](O)c1ccnc2ccc(OC)cc12 returned PI4K2A block -1.
Screening CC(C)(C)C(=O)OC12CCCN(C1)/C(=C/c1ccc(C#N)cc1)C2 (stereo not drawn) returned PI4K2A block 3.
For COc1ccc(CCNC(=O)c2c(O)c3cccc4c3n(c2=O)CC4)cc1 the results were Tb PFK inh 3%, PI4K2A block -5, PI5P4Ka inh -81*, PGK inhibitor -2% and Pin1 inhibitor 0%.
COc1cc(/C=C2/CC/C(=C/c3ccc(O)c(OC)c3)C2=O)ccc1O was read as Tb PFK inh -9%, PI4K2A block 2, PI5P4Ka inh -25, PGK inhibitor -8% and Pin1 inhibitor inconclusive.
For CCOC(=O)C1=C(C)N(CCCC(=O)O)C(=O)NC1c1ccc(OC)cc1 (stereo not drawn) the results were Tb PFK inh -1%, PI4K2A block -2, PI5P4Ka inh -71*, PGK inhibitor inactive and Pin1 inhibitor -13%.
Screening O=C(Cc1ccccc1)N/N=C/c1cc(Br)cc(Br)c1O returned Tb PFK inh -1%, PI4K2A block 0, PI5P4Ka inh -57*, PGK inhibitor -2% and Pin1 inhibitor -15%.
`O=C(/C=C/c1ccc([N+](=O)[O-])cc1)Nc1cccc(C(=O)Nc2ccccc2C(=O)O)c1` gave Tb PFK inh inconclusive, PI4K2A block -9, PI5P4Ka inh -66* and PGK inhibitor inconclusive.
Screening O=C(O)c1ccc2c(c1)C(=O)N(Cc1ccc3c(c1)OCO3)C2=O returned Tb PFK inh 5%, PI4K2A block 1, PI5P4Ka inh 1, PGK inhibitor 2% and Pin1 inhibitor 6%.
CCSC1=C(C#N)C2(CCCC2)C(C#N)=C(N)N1 was read as Tb PFK inh 5%, PI4K2A block 1, PI5P4Ka inh -57*, PGK inhibitor 2% and Pin1 inhibitor 2%.
Screening O=C(c1ccc([N+](=O)[O-])cc1)c1cc2ccc(O)cc2oc1=O returned Tb PFK inh 4%, PI4K2A block -13, PI5P4Ka inh inconclusive, PGK inhibitor -5% and Pin1 inhibitor inconclusive.
For Cc1ccc(C2=N/C(=C/N3CCOCC3)C(=O)O2)cc1 the results were Tb PFK inh 3%, PI4K2A block -3, PI5P4Ka inh -1, PGK inhibitor 8% and Pin1 inhibitor -9%.
For CCOC1=CC2=C(C(=O)C(Cl)=CC2=O)[C@@H]2CN(S(=O)(=O)c3ccc(C)cc3)[C@@H](c3ccccc3)[C@H]12 the results were PI4K2A block -19 and PI5P4Ka inh -107*.
`O=C(O)c1ccc(N2C(=O)/C(=C/c3ccc(-c4ccc([N+](=O)[O-])cc4)o3)C=C2c2ccccc2)cc1` gave Tb PFK inh 4%, PI4K2A block -6, PI5P4Ka inh -94*, PGK inhibitor inconclusive and Pin1 inhibitor -15%.
CC(C)OP(=O)(CP(=O)(OC(C)C)OC(C)C)OC(C)C was read as PI4K2A block 0.
For COC1=C/C(=C/c2c(N)n3nc(CC(=O)N4CCCC4)sc3nc2=O)C=CC1=O the results were Tb PFK inh 2%, PI4K2A block 1, PI5P4Ka inh -56*, PGK inhibitor -8% and Pin1 inhibitor inconclusive.
O=C(CSc1nnc(COc2ccccc2Cl)o1)NC(=O)NCc1ccco1 was read as Tb PFK inh inconclusive, PI4K2A block -6, PI5P4Ka inh -75*, PGK inhibitor -11% and Pin1 inhibitor inconclusive.
For COc1ccc2[nH]c(O)c(N=NC(=O)c3ccc(NS(=O)(=O)c4cccs4)cc3)c2c1 the results were Tb PFK inh 5%, PI4K2A block -30, PI5P4Ka inh -88*, PGK inhibitor -11% and Pin1 inhibitor inconclusive.
For Cc1cc(C(=O)OCC(=O)NC2CCCC2)c2ccccc2n1 the results were Tb PFK inh 11%, PI4K2A block 0, PI5P4Ka inh 1, PGK inhibitor -12% and Pin1 inhibitor -4%.
